Sampled rows, rich in hits. Any-hit rate of the full collection: about 3.5%.
TROY NFkB inh: inhibitors of TROY-driven NF-kB signaling, primary screen, Q293 LMP1-TROYcd cells, NF-kB luciferase, uHTS; AID 1347056, 2019; actives 0.98% (n = 360,000); Q293 LMP1-TROYcd NF-kB luciferase reporter, 4 h; inhibition, % at 10 µM;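 active means compounds whose plate-normalised and pattern-corrected inhibition of the luciferase reporter signal at the single screening dose is 50% or more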
TRAIL sens C8: viability loss with TRAIL in NB7+C8 cells, primary screen, TRAIL sensitizer project, cell-based, ATPlite luminescence; inhibition (viability loss, TRAIL sensitization), % at 10 µM; actives 1% (n = 360,000);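 active means compounds causing at least 50% loss of cell viability in the single-dose screen, relative to plate controls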
PPC-1+TRAIL kill: compounds killing PPC-1 cancer cells with TRAIL present, primary screen, TRAIL potentiator project, ATPLite luminescence, uHTS; PPC-1 cells + TRAIL, ATPLite viability luminescence; cell killing (% activity), % at 4 µM or 5 µM; actives 0.41% (n = 220,000); AID 1443, 2008;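 active means cell killing above 50% in the first pass at 4 µM, then a duplicate retest at 5 µM averaging 50% or more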
TWEAK Fn14 block: inhibitors of TWEAK-Fn14 signaling, primary screen, luciferase reporter cells, uHTS. TWEAK-stimulated Fn14 reporter cells, luciferase luminescence, 8 h. inhibition, % at 10 µM. actives 2% (n = 360,000). AID 1159606, 2016; in the data active means inhibition above about 50%
HSP90 inh: HSP90 inhibitors, primary screen, cell lysate, luminescence; Rabbit reticulocyte lysate, luciferase refolding luminescence, 3 h; inhibition, % at 5.6 µM; actives 0.91% (n = 290,000); AID 1789, 2009;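 active means inhibition above the screen-wide mean plus 3 SD, computed separately per campaign, cut at about 16% in these data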;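 further: inhibitors lower the luminescence because luciferase stays unfolded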
Platelet DG rel: inhibitors of platelet dense granule secretion, primary screen, cell-based, MLPCN, human platelets. human platelet-rich plasma, SFLLRN dense granule ATP release, luminescence. inhibition, %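 (compounds screened at 7.5 µM in platelet-rich plasma)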. actives 0.22% (n = 300,000). AID 1663, 2009;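 active means mean replicate score, as percent of positive control, at or above 50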
Large screens that a line does not name were inactive.

CCCOc1ccc(F)cc1-c1cc(C(=O)Nc2cc(OC)c(OC)c(OC)c2)[nH]n1	TWEAK Fn14 block 64 (no result: PPC-1+TRAIL kill, HSP90 inh, Platelet DG rel)
CC(=O)N1c2ccc(S(=O)(=O)NC(CC(=O)O)c3ccc(Br)cc3)cc2CC1C (stereo not drawn)	none (no result: PPC-1+TRAIL kill)
O=C(N/N=C/c1cn(-c2ccccc2)nc1-c1cc2ccccc2o1)c1ccncc1	TWEAK Fn14 block 69.6
COCc1c(C(=O)N2CCc3ccccc32)oc2ccccc12	none (no result: PPC-1+TRAIL kill)
COc1cccc(C(O)c2nc(-c3cnn(C)c3)cs2)c1 (stereo not drawn)	none (no result: PPC-1+TRAIL kill, HSP90 inh, Platelet DG rel)
O=[N+]([O-])c1cccc(C2=NC(c3ccccc3)CO2)c1 (stereo not drawn)	none
Cc1cccc(NC(=S)NNC(=O)c2ccc3c(c2)OCO3)c1	TRAIL sens C8 50
COC(=O)c1cnn(-c2cc(Oc3cccc(C)c3)ncn2)c1N	TWEAK Fn14 block 91.0 (no result: TROY NFkB inh)
CC12CCC(C(=O)Nc3ccc4c(c3)OCCO4)(OC1=O)C2(C)C (stereo not drawn)	TROY NFkB inh 70, TWEAK Fn14 block 83
Cc1cccc(C)c1NC(=O)CN(C)CC(=O)Nc1ccccc1Oc1ccccc1	TWEAK Fn14 block 51.8
COc1ccccc1C(=O)Nc1ccc(N2CCCCC2)cc1	TRAIL sens C8 58
O=C(c1cc(-c2ccccc2)nn1-c1ccccc1)N1CCN(S(=O)(=O)c2c(F)cccc2F)CC1	none (no result: PPC-1+TRAIL kill, HSP90 inh)
CCn1c2ccccc2c2cc(NC(=O)c3coc(=O)c(Br)c3)ccc21	TWEAK Fn14 block 74
COc1ccc(C(=O)O/N=C(/C)c2cccs2)cc1	Platelet DG rel 59
COc1cc([N+](=O)[O-])ccc1NC(=O)Cn1ccsc1=N	none
CCOC(=O)[C@]12CCC=C1N(Cc1ccc3c(c1)OCO3)C(=O)[C@H](CC(=O)N1CCCCC1)C2	none (no result: PPC-1+TRAIL kill, HSP90 inh, Platelet DG rel)
Cn1ccc(C(=O)N/N=C/c2cccnc2)n1	none (no result: PPC-1+TRAIL kill)
CC1=NOC(=O)/C1=C\c1ccc(-c2cc(Cl)ccc2Cl)o1	TWEAK Fn14 block 101.2
COC(=O)/C=C/c1cccc([C@H]2[C@@H]3C=CC[C@@H](C)[C@@H]3C(=O)N2Cc2ccccc2)c1	none (no result: PPC-1+TRAIL kill, HSP90 inh, Platelet DG rel)
Cc1noc(C)c1C(=O)Nc1nc(-c2ccc(F)c(F)c2)cs1	none (no result: PPC-1+TRAIL kill, HSP90 inh, Platelet DG rel)
COc1ccccc1N1CCN(C(=O)c2cc3c(C)nc4ccccc4c3o2)CC1	TROY NFkB inh 51.4 (no result: PPC-1+TRAIL kill)
CCCc1[nH]nc2c1C(c1cn[nH]c1-c1ccc(F)cc1)C(C#N)=C(N)O2 (stereo not drawn)	TWEAK Fn14 block 54
Cc1ccc(CCNC(=O)c2nc(CS(=O)(=O)c3ccc(Cl)cc3)no2)cc1	none (no result: PPC-1+TRAIL kill)
N#CC1C=Cc2c(ccc3ccccc23)N1C(=O)c1ccccc1 (stereo not drawn)	TWEAK Fn14 block 54.1 (no result: PPC-1+TRAIL kill, HSP90 inh, Platelet DG rel)
CC1(Cc2ccccc2C#N)C(=O)Nc2ccc(-c3ccccc3)cc21 (stereo not drawn)	none (no result: PPC-1+TRAIL kill, HSP90 inh, Platelet DG rel)
Cc1cccnc1NC(=O)Cn1nc(-c2ccccc2)oc1=S	PPC-1+TRAIL kill 64
N#Cc1c(NC(=O)CSc2nc(-c3ccccc3)cc(C(F)(F)F)n2)sc2c1CCC2	none
O=C(Nc1ccccn1)c1csc2c1CCCC2	none
Cc1ccc(O)c(C(=O)c2cnn(C(=O)c3cccc(S(=O)(=O)N(C)C)c3)c2)c1	TWEAK Fn14 block 63 (no result: PPC-1+TRAIL kill, HSP90 inh, Platelet DG rel)
O=C(CSc1nnc(Nc2ccccc2)s1)Nc1cccc(S(=O)(=O)N2CCCCC2)c1	TWEAK Fn14 block 50.9
O=C1OC(Nc2nc(-c3ccc(F)cc3)cs2)c2ccccc21 (stereo not drawn)	TWEAK Fn14 block 59 (no result: PPC-1+TRAIL kill)
COc1ccc2oc(=O)c(-c3csc(Nc4ccc(O)cc4)n3)cc2c1	TWEAK Fn14 block 68
O=C(NC(c1ccccc1)c1c(O)ccc2ccccc12)c1ccccc1Cl (stereo not drawn)	none
COc1ccc(Nc2ncnc3sccc23)cc1OC	none (no result: PPC-1+TRAIL kill)
CN1C(=O)NC(c2ccc(C(F)(F)F)cc2)C2=C1CC(C)(C)CC2=O (stereo not drawn)	none (no result: PPC-1+TRAIL kill)
O=c1oc2c(O)cccc2cc1-c1nc2ccccc2[nH]1	TRAIL sens C8 69.1 (no result: PPC-1+TRAIL kill)
CCC(=O)N1CCN(c2ccc(NC(=O)c3ccc([N+](=O)[O-])o3)cc2Cl)CC1	TRAIL sens C8 70
Cc1c(C(=O)N2CCc3ccccc32)oc2ccccc12	TRAIL sens C8 61
Cc1ccc(CNC(=O)CSc2nc(=O)n3cccc(C)c3n2)cc1	none (no result: PPC-1+TRAIL kill, HSP90 inh)
COc1ccc(S(=O)(=O)c2nnn(-c3cccc(Cl)c3)c2N)cc1	none
CCCc1cc(=O)[nH]c(SCC(=O)NC(=O)OCC)n1	none
COc1ccc([C@H]2CC(=O)C=C(c3ccc4[nH]ccc4c3)C2)cc1OC	TROY NFkB inh 53 (no result: PPC-1+TRAIL kill, HSP90 inh, Platelet DG rel)
O=C(c1nn2c(C(F)(F)F)cc(-c3cccs3)nc2c1Cl)N1CCCc2ccccc21	TWEAK Fn14 block 54.2
COc1cc(NC(=S)Nc2ccc(N(C)C(C)=O)cc2)cc(OC)c1	none
COCCCN1C(=O)c2ccc(C(=O)OCC(=O)N3CCN(c4ccccc4)CC3)cc2C1=O	none (no result: PPC-1+TRAIL kill, HSP90 inh)
COc1ccc2cc3cc(C(=O)Nc4cc(OC)c(OC)c(OC)c4)oc3nc2c1	TWEAK Fn14 block 63
O=c1c(-c2cc3ccccc3[nH]2)nc2ccccc2n1C(CCc1ccccc1)c1nc2ccccc2[nH]1 (stereo not drawn)	none (no result: TROY NFkB inh, PPC-1+TRAIL kill, TWEAK Fn14 block, HSP90 inh, Platelet DG rel)
[O-]/[N+](=C/c1ccc(F)cc1)c1ccc(Cl)cc1	Platelet DG rel 57
O=C1NCCN1CCNS(=O)(=O)c1cc(C(F)(F)F)cc(C(F)(F)F)c1	none (no result: PPC-1+TRAIL kill)
COc1ccc(C(CC(=O)N2CCOCC2)C(C)C)cc1 (stereo not drawn)	TWEAK Fn14 block 80 (no result: PPC-1+TRAIL kill)
CCN(CC(=O)Nc1ccc(NC(C)=O)cc1)Cc1c(O)ccc2cc(Br)ccc12	none (no result: PPC-1+TRAIL kill)
CCc1nc(Nc2ccc(OC)c(OC)c2)c2nnn(Cc3ccccc3Cl)c2n1	TWEAK Fn14 block 52.2
CC(C)(C)C(=O)/C(=C\c1ccc([N+](=O)[O-])cc1)n1cncn1	none (no result: TROY NFkB inh, TRAIL sens C8, TWEAK Fn14 block)
OC(C1=CC(=Cc2ccncc2)c2ccccc21)c1ccncc1 (stereo not drawn)	TWEAK Fn14 block 55.0 (no result: PPC-1+TRAIL kill, HSP90 inh, Platelet DG rel)
O=C(N/N=C/c1cn(-c2ccccc2)nc1-c1cc2ccccc2o1)c1cccnc1	TROY NFkB inh 63.4, TRAIL sens C8 55.0, TWEAK Fn14 block 84.6
CCOC(=O)c1sc(NC(=O)c2cc(-c3ccc(C)cc3)nc3ccccc23)c(C#N)c1C	TWEAK Fn14 block 61.9
O=C(Nc1ccccc1-c1ccccc1)c1ccccc1	TWEAK Fn14 block 62 (no result: PPC-1+TRAIL kill)
O=C(NCc1ccccn1)c1ccccc1OCc1ccccc1Cl	none (no result: PPC-1+TRAIL kill, HSP90 inh, Platelet DG rel)

Compound activity: PubChem BioAssay, several laboratories
